For seven sequences, PBM binding z-score results are on record in the supplement of paper PMC6555819.

Assay in all cases: PBM binding z-score (relative to random genomic background probes); higher = stronger binding; sequences stand for … in GC…GCGATTGACAGCGTAGAATGAAGG
Experiment [1] has as its system FXR:RXRa (NR concentration 270 nM, RXRa partner concentration 90 nM). The gist of the method: (§1)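 Antibodies against each partner of ligand-free nuclear receptor dimers (one per run) detected binding on custom Agilent 4×180K protein-binding microarrays after 1 h incubation. The double-stranded probes had 34-nt variable regions carrying direct-repeat seeds, single-nucleotide variants, half-site ablations and random human genomic background sequences. Binding z-scores, from regression-normalized fluorescence, use the random background probes as reference.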

Experiment [2] deals with LXRa:RXRa (NR concentration 270 nM, RXRa partner concentration 90 nM). The gist of the method:
as §1

The test system of experiment [3] is LXRa homodimer (NR concentration 270 nM). The gist of the method:
as §1

Experiment [4] concerns LXRb:RXRa (NR concentration 270 nM, RXRa partner concentration 90 nM). The method, boiled down: as §1
The test system of experiment [5] is LXRb homodimer (NR concentration 270 nM). The method, boiled down: as §1
Experiment [6] deals with PPARa:RXRa (NR concentration 270 nM, RXRa partner concentration 90 nM). The gist of the method:
as §1

Experiment [7] has as its system PPARg:RXRa (NR concentration 180 nM, RXRa partner concentration 90 nM). The method, boiled down: as §1
The test system of experiment [8] is PPARg:RXRa 270nM:90nM, anti-RXR (NR concentration 270 nM, RXRa partner concentration 90 nM). The gist of the method: as §1
Experiment [9] relates to PPARg:RXRa 30nM:10nM, anti-RXR (NR concentration 30 nM, RXRa partner concentration 10 nM). The method, boiled down:
as §1

Experiment [10] relates to PPARg:RXRa 90nM:30nM, anti-RXR (NR concentration 90 nM, RXRa partner concentration 30 nM). The gist of the method:
as §1

The subject of experiment [11] is PPARg:RXRa DBDmut IVT, anti-RXR (DBD mutation: RXRa K156A/R161A, NR concentration 270 nM, RXRa partner concentration 90 nM). The method, boiled down:
as §1

The test system of experiment [12] is PPARg:RXRa IVT, anti-PPARg (NR concentration 270 nM, RXRa partner concentration 90 nM). The gist of the method: as §1
Experiment [13] relates to PPARg DBDmut:RXRa IVT, anti-PPARg (DBD mutation: PPARg1 K132A/R137A, NR concentration 270 nM, RXRa partner concentration 90 nM). The method, boiled down: as §1
Experiment [14] has as its system PPARg DBDmut IVT, anti-PPARg (DBD mutation: PPARg1 K132A/R137A, NR concentration 270 nM). The gist of the method: as §1
Experiment [15] has as its system PPARg homodimer (NR concentration 180 nM). The gist of the method: as §1
Experiment [16] has as its system PXR:RXRa (NR concentration 270 nM, RXRa partner concentration 90 nM). The gist of the method: as §1
Experiment [17] has as its system PXR homodimer (NR concentration 270 nM). The gist of the method:
as §1

The subject of experiment [18] is RARa:RXR (NR concentration 270 nM, RXRa partner concentration 90 nM). The gist of the method: as §1
Experiment [19] deals with RARa homodimer (NR concentration 270 nM). The method, boiled down:
as §1

Experiment [20] relates to RARb:RXRa (NR concentration 270 nM, RXRa partner concentration 90 nM). The method, boiled down: as §1

Turning to CGTCAAAGTTCAACGTAACGTAACAGAAAGCAGC, the PBM binding z-score in experiment [1] was 6.54; in [2] it was 5.59; in [3], 2.98; in experiment [4] it was 3.72; in [5], 1.38; in experiment [6], 4.94. The PBM binding z-score was 4.58 in experiment [7]; 4.97 in experiment [8]; 2.08 in experiment [9]; 3.84 in experiment [10]; 0.266 in experiment [11]; 1.76 in [12]. In addition, the PBM binding z-score came out at 0.727 in experiment [13]; 1.04 in experiment [14]; 2.48 in [15]; 4.4 in experiment [16]; 2.41 in experiment [17]; 3.07 in experiment [18]. Further, the PBM binding z-score was 1.3 in experiment [19] and 5.18 in experiment [20].
On to TCTATTAGTTGATTAGTGCAACCGAAACAGCGGA, for which the PBM binding z-score in experiment [1] is 0.567; in experiment [2], 0.676; in experiment [3] it was 0.422; in experiment [4], 0.608; in [5] it was 0.403; in experiment [6], 0.779. For the same sequence, the PBM binding z-score in [7] was -0.179; in experiment [8], 2.12; in experiment [9], 3.55; in experiment [10], 2.78; in experiment [11] it was 1.81; in experiment [12], 0.352. In addition, the PBM binding z-score in experiment [13] is 1.1; in experiment [14], 1.5; in experiment [15], 0.86; in experiment [16], 0.603; in experiment [17], 0.441; in [18], 0.464. Besides, the results for the PBM binding z-score in experiment [19] and in experiment [20] were 1.06 and 0.332, respectively.
In the case of ACTCGGAGGACAAAGGCCAGAGCTACGCCAGTGA, the PBM binding z-score was -0.254 in experiment [1]; -0.622 in experiment [2]; -0.482 in experiment [3]; -1.08 in experiment [4]; -0.835 in experiment [5]; 0.196 in experiment [6]. Also, the PBM binding z-score in experiment [7] was 1.47; in experiment [8], 2.38; in experiment [9] it was 0.441; in experiment [10], 1.97; in experiment [11], -0.0476; in experiment [12], -0.304. The PBM binding z-score in experiment [13] was -0.91; in experiment [14] it was -1.31; in [15], -0.117; in experiment [16] it was -0.788; in experiment [17], -0.627; in experiment [18], -0.794. For the same sequence, the PBM binding z-score was -0.32 in experiment [19] and 1.44 in experiment [20].
ATCGAAAGGTCGAAGTGAGTATAGAGAAAGGGAA: the PBM binding z-score in experiment [1] came to 3.94; in experiment [2], 3.53; in [3], 0.221; in [4], 2.69; in experiment [5], 0.919; in experiment [6] it was 4.23. Further, the PBM binding z-score in experiment [7] amounted to 2.38; in experiment [8], 3.01; in [9], 1.33; in experiment [10] it was 2.56; in experiment [11] it was 0.215; in [12], 1.01. For the same sequence, the PBM binding z-score in [13] stood at 1.1; in [14] it was 1.1; in experiment [15] it was 1.21; in experiment [16], 2.16; in experiment [17], 0.245; in experiment [18], 2.76. Also, the PBM binding z-score in experiment [19] stood at 1.12; in [20] it was 3.55.
Regarding CCTACTGGGCCAAAAAGGTCAATGATGCCGATAA, the PBM binding z-score in [1] was 2.77; in experiment [2], 3.48; in experiment [3] it was 1.68; in [4], 3.86; in experiment [5], -0.306; in experiment [6], 4.92. For the same sequence, the PBM binding z-score in [7] worked out at 3.36; in experiment [8], 3.84; in experiment [9], 1.55; in experiment [10], 2.86; in [11] it was 3.37; in [12] it was 4.64. The PBM binding z-score in experiment [13] is 0.0987; in [14] it was -0.775; in [15] it was 2.6; in experiment [16], 3.47; in experiment [17] it was 0.909; in experiment [18], 3.89. Also, the PBM binding z-score in experiment [19] was found to be 0.262; in [20], 4.
As to GTACCAAGGTGAATAGGTCGTCGATGAGTAGGCG, the PBM binding z-score in experiment [1] was 0.785; in [2] it was 0.833; in [3], -0.158; in [4], 0.527; in experiment [5], -0.663; in [6], 2.45. The PBM binding z-score in experiment [7] came out at 1.5; in [8] it was 1.81; in experiment [9], 0.196; in [10], 1.18; in [11], 1.91; in experiment [12], 2.77. Besides, the PBM binding z-score in experiment [13] is -0.404; in experiment [14], -0.279; in experiment [15], 0.976; in [16], 0.807; in [17], -0.119; in experiment [18], 1.9. The PBM binding z-score in [19] was 0.0363; in experiment [20], 2.18.
Regarding TCTTGTAGATCAATAGAGGTGAAGAAAGTGCGCT, the PBM binding z-score in experiment [1] is 1.02; in [2], 0.833; in experiment [3] it was -0.122; in experiment [4] it was 0.533; in [5] it was -0.232; in [6] it was 1.5. Besides, the PBM binding z-score in experiment [7] came to 0.0312; in experiment [8], 1.72; in [9], 2.84; in experiment [10] it was 2.21; in [11], 2.33; in experiment [12], 1.64. Also, the PBM binding z-score in [13] was 0.582; in experiment [14], 1.07; in experiment [15], -0.35; in [16], 1.52; in experiment [17], -0.318; in experiment [18] it was 1.28. Further, the PBM binding z-score in [19] was found to be 0.328; in experiment [20] it was 0.777.
